According to the antibiotic and cytotoxicity screens of Wong et al. (2023):
Among all 39,000 compounds or so, about 3,300 (8.5%) were called active. Many of the other results were omitted from the sample, so actives are more common in it than they were.

system: HepG2; experiment: cytotoxicity call (relative viability < 0.9); settings: 10 µM

| Structure (SMILES) | cytotoxicity call |
| --- | --- |
| C[C@@H]1CN([C@@H](C)CO)C(=O)Cc2cc(NC(=O)Nc3ccc(F)cc3)ccc2O[C@H]1CN(C)Cc1ccc(Oc2ccccc2)cc1 | active |
| Cc1ccc(S(=O)(=O)N(C)C[C@@H]2Oc3ncc(C#Cc4ccc(F)cc4)cc3C(=O)N([C@H](C)CO)C[C@@H]2C)cc1 | inactive |
| CCCN1C(C)=C(C(=O)OC)[C@@H](c2cccc([N+](=O)[O-])c2)C(C(=O)ON2CCC(c3ccccc3)(c3ccccc3)CC2)=C1C | active |
| Cc1ccc(S(=O)(=O)Nc2ccc3c(c2)CC(=O)N([C@H](C)CO)C[C@H](C)[C@@H](CN(C)S(C)(=O)=O)O3)cc1 | inactive |
| CN(C)C(=O)C[C@@H]1CC[C@@H]2[C@H](COC[C@@H](O)CN2S(=O)(=O)c2ccccc2)O1 | inactive |
| Cc1noc(C)c1NC(=O)Nc1cccc2c1O[C@@H](CN(C)Cc1ccc(Cl)c(Cl)c1)[C@@H](C)CN([C@H](C)CO)C2=O | inactive |
| C[C@@H]1CCCCO[C@H](CN(C)C(=O)Nc2ccccc2)[C@@H](C)CN([C@H](C)CO)C(=O)c2cc(NS(=O)(=O)c3ccc(Cl)cc3)ccc2O1 | inactive |
| C[C@H]1CN([C@@H](C)CO)C(=O)c2cc(NC(=O)Cn3cnnn3)ccc2O[C@@H]1CN(C)Cc1ccc2c(c1)OCO2 | inactive |
| Cc1ccc(S(=O)(=O)N[C@H]2C=C[C@@H](CC(=O)NCCN3CCCCC3)O[C@@H]2CO)cc1 | inactive |
| COc1ccc(CNC(=O)C[C@@H]2CC[C@@H]3[C@@H](COc4ccc(NC(=O)C5CC5)cc4C(=O)N3C)O2)cc1 | inactive |
| C[C@H]1CN([C@@H](C)CO)C(=O)c2cccc(NC(=O)C3CC3)c2O[C@@H]1CN(C)C(=O)NC1CCCCC1 | inactive |
| COc1ccc(S(=O)(=O)Nc2cccc3c2O[C@@H](CN(C)Cc2ccncc2)[C@@H](C)CN([C@H](C)CO)C3=O)cc1 | inactive |
| C[C@@H]1CN([C@H](C)CO)C(=O)c2c(c3ccccc3n2C)-c2ccccc2CO[C@@H]1CN(C)C(=O)NC1CCCCC1 | inactive |
| C[N+](C)(CCOc1ccccc1)Cc1ccccc1.O=C([O-])c1cc2ccccc2cc1O | inactive |
| C[C@@H]1CN([C@H](C)CO)C(=O)c2cc(NC(=O)Cc3ccccc3)ccc2O[C@@H](C)CCCCO[C@@H]1CN(C)CC1CCCCC1 | inactive |
| C[C@@H]1CN([C@H](C)CO)C(=O)Cc2cc(NC(=O)Nc3cccc4ccccc34)ccc2O[C@@H]1CN(C)Cc1ccc(Oc2ccccc2)cc1 | active |
